KCNQ2 inh – rat KCNQ2 potassium channel inhibitors, primary screen, cell-based, CHO-K1, FluxOR thallium flux, B-score; Potassium voltage-gated channel subfamily KQT member 2 (Rattus norvegicus), O88943; 20 min; stronger effect = lower value; B-score at 10 µM; 310,000 tested, 1.1% active; AID 2156, 2009;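 active = fluorescence ratio B-score at most minus 3 library SDs, with starting brightness B-score within 2 library SDs, cut at about -5.5 in these data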
Target sequence (O88943 whole entry, looked up): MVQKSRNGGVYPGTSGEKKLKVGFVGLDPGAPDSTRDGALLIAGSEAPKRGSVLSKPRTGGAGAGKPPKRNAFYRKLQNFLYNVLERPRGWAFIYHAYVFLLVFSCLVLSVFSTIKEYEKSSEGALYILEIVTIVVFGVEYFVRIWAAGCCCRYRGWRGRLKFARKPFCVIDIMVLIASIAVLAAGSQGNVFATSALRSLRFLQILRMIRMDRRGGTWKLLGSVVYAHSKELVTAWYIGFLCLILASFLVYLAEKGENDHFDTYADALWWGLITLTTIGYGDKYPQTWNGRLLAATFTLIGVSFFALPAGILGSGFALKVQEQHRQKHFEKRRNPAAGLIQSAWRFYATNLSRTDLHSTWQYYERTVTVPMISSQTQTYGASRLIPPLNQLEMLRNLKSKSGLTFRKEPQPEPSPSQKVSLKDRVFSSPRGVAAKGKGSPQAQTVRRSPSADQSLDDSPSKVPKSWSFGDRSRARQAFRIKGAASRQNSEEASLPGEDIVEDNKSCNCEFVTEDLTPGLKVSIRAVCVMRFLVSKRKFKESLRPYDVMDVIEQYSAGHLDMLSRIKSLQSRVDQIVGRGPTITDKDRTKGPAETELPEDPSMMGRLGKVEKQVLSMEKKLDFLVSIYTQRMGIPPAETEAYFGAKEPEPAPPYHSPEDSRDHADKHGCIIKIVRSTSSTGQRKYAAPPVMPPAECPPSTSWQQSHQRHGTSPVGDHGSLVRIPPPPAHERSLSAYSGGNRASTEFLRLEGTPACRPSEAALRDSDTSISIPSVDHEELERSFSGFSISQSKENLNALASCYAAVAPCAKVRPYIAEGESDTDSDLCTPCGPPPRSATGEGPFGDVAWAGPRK
KCNQ2 enhance – potentiators of rat KCNQ2 potassium channel. CHO-K1 KCNQ2, FluxOR thallium flux fluorescence; stronger effect = higher value. B-score at 10 µM. 310,000 tested, 0.54% active;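 active = fluorescence ratio B-score at least 3 SD of library B-scores, with initial fluorescence B-score within 3 of them, cut at about 5.3 in these data; same plate scores as AID 2156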;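 also: B-score of peak minus minimum over baseline fluorescence ratio after K+ and Tl+ stimulus; positive B-score means potentiation of KCNQ2 with more thallium influx and brighter signal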
Numbers stand for hits. Compounds with a hit are over-represented: about 1.6% of the library has one in this group of screens.

What do the screens show for `CC1=NN(c2ccc(C)cc2)C(=O)/C1=C\C=C\c1ccccc1`?
KCNQ2 inh: inactive

Results for CC(=O)N1CCCC(C(=O)c2ccc(Oc3ccccc3)cc2)C1 (stereo not given) ?
KCNQ2 inh: inactive

What do the screens show for `CC1CCC(N2CCN(C(=O)c3ccccc3F)CC2)CC1` (stereo not given)?
KCNQ2 inh: inactive

What do the screens show for `CCOC(=O)c1cnc2c(c(C)nn2CC)c1NCCN1CCOCC1`?
KCNQ2 inh: inactive; KCNQ2 enhance: inactive

What do the screens show for `COc1ccccc1C(=O)Nc1ccncc1`?
KCNQ2 inh: inactive

Results for CCN1C(=O)c2ccc(C(=O)NCc3ccco3)cc2C1=O ?
KCNQ2 inh: inactive; KCNQ2 enhance: inactive

How did Cc1c(O)ccc(NS(=O)(=O)c2ccccc2)c1C do in these assays?
KCNQ2 inh: inactive

Results for Cc1cc(C(=O)CCC(=O)N2CCN(S(=O)(=O)c3cccs3)CC2)c(C)s1 ?
KCNQ2 inh: inactive; KCNQ2 enhance: inactive

Results for Cc1cccc(CCNC(=O)COc2cc(=O)n(C)c3ccccc23)c1 ?
KCNQ2 inh: inactive

Results for COc1cccc(-c2nc(CS(=O)(=O)CC(=O)NC3CCCC3)c(C)o2)c1 ?
KCNQ2 inh: inactive

Results for CCc1ccc2c(c1)C1(NN=C(c3cccc4ccccc34)S1)C(=O)N2 (stereo not given) ?
KCNQ2 inh: -14.4; KCNQ2 enhance: inactive

How did CC(NC(=O)NC1CCCCC1)c1ccccc1 (stereo not given) do in these assays?
KCNQ2 inh: inactive; KCNQ2 enhance: 13

Results for CCC(C)C(NS(=O)(=O)c1ccc(C)cc1)C(=O)NCCCN1CCOCC1 (stereo not given) ?
KCNQ2 inh: -5.6; KCNQ2 enhance: inactive

Results for COC(=O)Cn1cnc2c(oc3ccccc32)c1=O ?
KCNQ2 inh: inactive; KCNQ2 enhance: inactive

How did CCCn1c(NCc2cccc(OC)c2OC)nc2ccccc21 do in these assays?
KCNQ2 inh: -5.9; KCNQ2 enhance: inactive

What do the screens show for `CCCN(CCC)C(=O)CC(c1ccccc1)c1cc(C)ccc1O` (stereo not given)?
KCNQ2 inh: -6.04; KCNQ2 enhance: inactive

What do the screens show for `Cc1ccc(C(=O)NC(C)C2CC3CCC2C3)c(C)c1` (stereo not given)?
KCNQ2 inh: -7.72; KCNQ2 enhance: inactive

Results for Clc1ccccc1Cn1c(/C=C/c2ccco2)nc2ccccc21 ?
KCNQ2 inh: -7.05; KCNQ2 enhance: inactive

Results for Cc1ccc(S(=O)(=O)Cc2nnnn2-c2ccccc2)cc1 ?
KCNQ2 inh: inactive; KCNQ2 enhance: inactive

Results for CC(C)c1ccc(NC(=S)NC2CCCCCC2)cc1 ?
KCNQ2 inh: inactive

Results for CCOc1ccc(C(=O)NCC(=O)NNC(=O)CN(C)S(=O)(=O)c2ccc(Cl)cc2)cc1 ?
KCNQ2 inh: inactive

How did O=[N+]([O-])c1cc(F)c2cccnc2c1O do in these assays?
KCNQ2 inh: inactive; KCNQ2 enhance: inactive

What do the screens show for `CCO/C(C)=N/n1c2nc3ccccc3nc2c2c(=O)n(Cc3ccccc3Cl)c(C)nc21`?
KCNQ2 inh: -8.4; KCNQ2 enhance: inactive

How did Cc1cccc(-n2nc3c(c2NC(=O)CCCl)CSC3)c1 do in these assays?
KCNQ2 inh: inactive

What do the screens show for `Cc1c(CCOC(=O)C23CC4CC(CC(C4)C2)C3)sc[n+]1CC#N`?
KCNQ2 inh: inactive

What do the screens show for `Cc1ccc(/C=C/C(=O)c2ccccc(=O)c2O)c(C)c1`?
KCNQ2 inh: inactive; KCNQ2 enhance: 5.9

What do the screens show for `CCOC(=O)C1=NN(C(=O)c2ccco2)C2(CC2)C1`?
KCNQ2 inh: inactive; KCNQ2 enhance: inactive

How did CC(=O)Nc1ccc(C(=O)N/N=C/c2cc(Br)cc(Br)c2O)cc1 do in these assays?
KCNQ2 inh: inactive

How did CCCN(C(=O)CSc1nc2ccccc2n1CC)C1CCS(=O)(=O)C1 (stereo not given) do in these assays?
KCNQ2 inh: inactive; KCNQ2 enhance: inactive

What do the screens show for `COC(=O)c1ccc(NC(=O)Cn2nc(C)cc2C)cc1`?
KCNQ2 inh: inactive; KCNQ2 enhance: inactive

Results for Cc1ccc(SCCC(=O)NCCSCc2ccccc2C)cc1 ?
KCNQ2 inh: -7.8; KCNQ2 enhance: inactive

How did CC(C)(C)C1CCC(=NNc2nc3ccccc3[nH]2)CC1 (stereo not given) do in these assays?
KCNQ2 inh: -5.76; KCNQ2 enhance: inactive

What do the screens show for `Cc1onc(-c2c(Cl)cccc2Cl)c1C(=O)c1ccc(F)cc1`?
KCNQ2 inh: inactive; KCNQ2 enhance: 6.8

Results for Cc1cc(C)c(NC(=O)Nc2ccccc2C)c(Cl)c1 ?
KCNQ2 inh: inactive; KCNQ2 enhance: inactive

Results for CC(C)n1c2ccccc2c2cc([N+](=O)[O-])ccc21 ?
KCNQ2 inh: inactive; KCNQ2 enhance: inactive

How did CCCCOC(=O)C1=C(C)NC(=O)NC1c1ccccc1 (stereo not given) do in these assays?
KCNQ2 inh: inactive; KCNQ2 enhance: inactive

What do the screens show for `COc1cccc(C(c2nnnn2Cc2ccco2)N2CCN(c3cccc(C)c3C)CC2)c1OC` (stereo not given)?
KCNQ2 inh: -6.2; KCNQ2 enhance: inactive

What do the screens show for `N=c1c2c(ncn1Cc1ccco1)Oc1ccc3ccccc3c1C2c1ccccc1` (stereo not given)?
KCNQ2 inh: inactive; KCNQ2 enhance: inactive

How did O=C(CNC(=O)c1ccc(Br)o1)Nc1cccc(S(=O)(=O)N2CCCC2)c1 do in these assays?
KCNQ2 inh: inactive; KCNQ2 enhance: inactive

What do the screens show for `Cc1ccc(NC(=O)CSc2nc3sc(C)cc3c(=O)n2C)cc1`?
KCNQ2 inh: inactive; KCNQ2 enhance: inactive

What do the screens show for `O=C(O)C(F)=C1c2ccccc2-c2ccccc21`?
KCNQ2 inh: inactive; KCNQ2 enhance: inactive

Results for Cc1cc(C(=O)OCC(=O)Nc2c(Cl)cccc2C(F)(F)F)c(C)o1 ?
KCNQ2 inh: inactive; KCNQ2 enhance: inactive

What do the screens show for `CC(C)CNC(=O)c1oc2ccccc2c1COc1ccccc1`?
KCNQ2 inh: -6.38; KCNQ2 enhance: inactive

Results for COc1cccc(C2C(=O)N(C3CCCCC3)CC(=O)N2Cc2ccc(F)cc2)c1 (stereo not given) ?
KCNQ2 inh: -6.98; KCNQ2 enhance: inactive

Results for CNC(=O)CSc1nc2ccccc2c(=O)n1C1CCCCC1 ?
KCNQ2 inh: inactive

What do the screens show for `CCc1nnc(NC(=O)CCN2C(=O)/C(=C/c3cc(OC)c(OC)c(OC)c3)SC2=S)s1`?
KCNQ2 inh: inactive

Results for Cc1ccc(N2C(=O)c3cccc4c(Oc5ccccc5[N+](=O)[O-])ccc(c34)C2=O)c(C)c1 ?
KCNQ2 inh: -6; KCNQ2 enhance: inactive

How did Cn1nnc2c[n+](CC(=O)c3ccc(Cl)cc3)cc(Br)c21 do in these assays?
KCNQ2 inh: -6.1; KCNQ2 enhance: inactive

What do the screens show for `COc1ccc(C(OCC(O)CNCCc2ccc(S(N)(=O)=O)cc2)c2ccc(OC)cc2)cc1` (stereo not given)?
KCNQ2 inh: inactive; KCNQ2 enhance: inactive

How did O=C(Cn1nc(-c2ccccc2)nc1-c1ccccc1)OC1CCCCC1 do in these assays?
KCNQ2 inh: -6.1; KCNQ2 enhance: inactive

How did COc1ccc(-c2nnnn2-c2ccc(F)cc2F)cc1 do in these assays?
KCNQ2 inh: inactive; KCNQ2 enhance: inactive

What do the screens show for `COc1ccc(OCC(O)CNC(C)c2ccccc2)cc1` (stereo not given)?
KCNQ2 inh: inactive; KCNQ2 enhance: inactive

Results for COc1ccc(OC)c(NC(=O)CSc2nc(=O)n(Cc3ccccn3)c3c2CCC3)c1 ?
KCNQ2 inh: inactive; KCNQ2 enhance: inactive

Results for Cc1ccc(CNS(=O)(=O)c2ccc(C)s2)cc1 ?
KCNQ2 inh: inactive

Compound activity as filed in PubChem BioAssay.
